From the supplement of paper PMC10011410
± gives the standard deviation of the averaged measurements.

System: AmpC beta-lactamase (E. coli)
Test: AmpC inhibition relative to DMSO; higher = more inhibition
Protocol: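 Aggregation counter-screen: inhibition of E. coli AmpC beta-lactamase (5 nM, nitrocefin substrate, 50 mM sodium phosphate pH 7.0, RT, 5 min) by KAT inhibitors at 4, 11, 33 and 100 uM, with or without 0.01% Triton X-100. Percent inhibition is relative to DMSO controls. Four technical replicates.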

[1] = 4 µM, detergent: 0.01% Triton X-100
[2] = 11 µM, detergent: 0.01% Triton X-100
[3] = 33 µM, detergent: 0.01% Triton X-100
[4] = 100 µM, detergent: 0.01% Triton X-100
[5] = 100 µM, detergent: no detergent

SMILES | AmpC inhibition [1] [%] | AmpC inhibition (4 µM, detergent: no detergent) [%] | AmpC inhibition [2] [%] | AmpC inhibition (11 µM, detergent: no detergent) [%] | AmpC inhibition [3] [%] | AmpC inhibition (33 µM, detergent: no detergent) [%] | AmpC inhibition [4] [%] | AmpC inhibition [5] [%]
CC(=O)c1c(O)c(C)c(O)c(Cc2c(O)c3c(c(C(=O)C=Cc4ccccc4)c2O)OC(C)(C)C=C3)c1O | 0.746 ± 2.2 | 3.59 ± 4.4 | 5.76 ± 7.3 | 41 ± 3.5 | -0.691 ± 4 | 73.8 ± 1.6 | 7.83 ± 5.4 | 82.1 ± 1.2
O=C(/C(C(N1CC2=CC=CC=C2)=O)=C/C3=C(C)C=C(O)C=C3C)N(CC4=CC=CC=C4)C1=O | 4.49 ± 6.9 | 2.08 ± 1.8 | 3.45 ± 13 | 29.6 ± 8.8 | 10.9 ± 3.2 | 65.9 ± 6.2 | 14.8 ± 0.9 | 84.9 ± 8.3
Cc1cc2c(C(C)C)c(O)c(O)c(C=O)c2c(O)c1-c1c(C)cc2c(C(C)C)c(O)c(O)c(C=O)c2c1O | -0.343 ± 1.1 | 0.793 ± 12 | 4.76 ± 2.2 | -3.81 ± 3.7 | -3 ± 5.7 | -7.04 ± 18 | 6.4 ± 5.5 | 32.1 ± 2.7
